About 83,000 compounds went through this panel and 20% of them were active in at least one assay; those are over-represented in the sample as a whole.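 Percent growth is the endpoint: 0 to 100 indicates growth inhibition (40 means 60% inhibition), 0 means no net growth, and negative values indicate cell death.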 Activity calls are given as the source filed them. Rule for the calls: active = growth percent below 10; inactive = the rest.

In the assay the test system is MDA-MB-468 breast. In words: NCI-60 one-dose screen, 48 h (100 = growth as untreated, 0 = no growth, -100 = all killed). To be noted: 10 µM unless noted.
As to `Cc1nc2ccccc2c(/C=C/c2ccccc2)c1C(=O)/C=C/c1ccccc1`, the growth was 35.6% (inactive).

`O=C1Nc2ccccc2/C1=C/c1ccc[nH]1`: the growth was -26% (active).

`O=C(Cn1cc(COc2ncnc3c2cnn3-c2ccccc2)nn1)Nc1cccc2ccccc12`: the growth was 86.5% (inactive).

Consider `CN(CCC(=O)c1ccccc1)CCC(=O)c1ccccc1`, for which the growth was 73.4% (inactive).

Regarding `COc1ccc(-c2cnnn2-c2nonc2-n2cccc2)cc1`, the growth is 4.28% (active).

For `CCn1c(Sc2nnc(NC(=O)CCN3CCCC3)s2)nc2c1c(=O)n(C)c(=O)n2C`, the growth is 101% (inactive).

Regarding `CCN(CC)CCOC(=O)C(c1ccccc1)(c1ccccc1)C(C)C`, the growth was 80% (inactive).

With `O=C(CCn1c[n+](CC(=O)c2ccc(F)cc2)c2ccccc21)Nc1cccc2cccnc12`, the growth was -15.5% (active).

As to `CC1CC(O)CC(C)(C)C1.CC1CC(O)CC(C)(C)C1.CC1CC(O)CC(C)(C)C1.CC1CC(O)CC(C)(C)C1.[Ti]` (stereo not given), the growth is 115% (inactive).

Consider `CC(C)CC(=O)Nc1n[nH]c2c1CN(C(=O)C1CCN(C)CC1)C2(C)C`, for which the growth was -44.3% (active).

For the molecule `COc1ccccc1CNCCCN1C(=O)c2ccc3c4c(ccc(c24)C1=O)C(=O)N(CCCNCCCCN)C3=O`, the growth was -55.7% (active).

For `Cc1c(O)c(=O)n(-c2ccccc2)n1C`, the growth was 105% (inactive).

For the molecule `NC(N)=Nc1ccc(Nc2cccc(Nc3ccc(Cl)c(C(F)(F)F)c3)c2)cn1`, the growth was -7.19% (active).

For `Oc1c(Br)cc(Br)c2ccc(Cn3cc(-c4ccc(C(F)(F)F)cc4)nn3)nc12`, the growth was 30.8% (inactive).

For `O=c1[nH]c2c(ccc3cnccc32)c2c1CCC2`, the growth is -60.5% (active).

Turning to `O=C(Nc1ccccc1)Oc1cccc2cccnc12`, the growth is 96.9% (inactive).

On to `COc1ccc(-c2ccc(NC(=O)Nc3cccc(C(F)(F)F)c3)c(C)n2)cc1`, for which the growth was 27.5% (inactive).

With `CC(CCCC(=O)O)c1ccoc1` (stereo not given), the growth was 119% (inactive).

In the case of `c1ccc2c(c1)oc1cc3c(cc12)nnc1cccn13`, the growth was 108% (inactive).

In the case of `Brc1ccc2c(c1)-c1ccccc1C1=NCCN12`, the growth was -45% (active).

Regarding `Cc1cc2nc(C(Cl)Cl)nc(-c3cccs3)n2n1`, the growth was -52% (active).

As to `CCN(CCCCCCN1CC(=O)N(CCCCCCN(CC)Cc2ccccc2OC)CC1=O)Cc1ccccc1OC`, the growth is 84% (inactive).

On to `CCCCCCCCn1ccc2cc(NC(=O)CN3CCN(c4cc(C)nc(Cl)n4)CC3)ccc21`, for which the growth was 56.6% (inactive).

Take `COc1ccc(-c2nnc(N3CCN(C(=O)CN4CCN(c5ccccc5)CC4)CC3)nc2-c2ccc(OC)cc2)cc1`: the growth is 41.4% (inactive).

As to `O=C(CSc1nccc(=O)[nH]1)Nc1ccc(-c2nc3ccccc3[nH]2)cc1`, the growth is 118% (inactive).

Take `C=CCC(O)C=C` (stereo not given): the growth was 102% (inactive).

Regarding `Cc1ccc(Sc2sc(-c3ccccc3)nc2[P+](c2ccccc2)(c2ccccc2)c2ccccc2)cc1`, the growth is -61.8% (active).

For `Cc1c(C)n(CC(O)CNC2CCCCC2C)c2ccccc12` (stereo not given), the growth is -33.8% (active).

Take `Nc1no[n+]([O-])c1-c1nnc2c(n1)-c1ccccc1C2=O`: the growth is 41.5% (inactive).

Take `CC12CCC(/C(=C/NNc3ccc([N+](=O)[O-])cc3[N+](=O)[O-])C1=O)C2(C)C` (stereo not given): the growth was 45% (inactive).

For the molecule `N#CCCN(CCCN1CCOCC1)CN1C(=O)c2ccccc2C1=O`, the growth is 92.2% (inactive).

For `CCN1CCN(c2cc(C(=O)Nc3cccc(Nc4ccc5c(OC)cccc5n4)c3)cc(C(F)(F)F)c2)CC1`, the growth is 23.8% (inactive).

Take `CN1C(=O)N(C)C2C1NN=c1s/c(=C\c3ccsc3)c(=O)n12` (stereo not given): the growth was 34.3% (inactive).

For `COc1ccc(-c2cc(-c3cc(OC)c(OC)c(OC)c3)c(C#N)c(N3CCOCC3)n2)cc1O`, the growth was 76.7% (inactive).

Consider `O=S(=O)(Nc1ccccn1)c1ccc(N=Nc2ccc(O)c3ncccc23)cc1`, for which the growth was 4.46% (active).

In the case of `CCc1nnc(NC(=O)c2ccoc2COc2ccccc2)s1`, the growth was 52.7% (inactive).

In the case of `Cc1ccc(/C=C2\Oc3ccc(O)c(O)c3C2=O)cc1`, the growth is 58.3% (inactive).

Consider `O=C(C[P+](c1ccccc1)(c1ccccc1)c1ccccc1)c1ccccc1`, for which the growth is 103% (inactive).

With `CCOc1ccc(-c2nonc2NC(=O)c2cccc(C)c2)cc1OCC`, the growth was 2.82% (active).

`C#CCn1cnc2c(Nc3cccc(NC(=O)CCl)c3)ncnc21`: the growth is 23.5% (inactive).

These data come from PubChem BioAssay (NCI).
